Experimental data reported in PubChem BioAssay AID504339 (National Center for Advancing Translational Sciences (NCATS), 2011).
In all, about 390,000 compounds went through this assay and about 17,000 (4.4%) were called active. Roughly 8% stayed inconclusive and do not appear here. Calls come from the whole dose curve; as a rule, active = well fitted inhibition curve with a large enough effect; inconclusive = small, poorly fitted or top-dose-only effect; inactive = no such curve, though single readings can be large or run the other way. What follows is part of a selection rich in actives, with near analogues and random picks from the rest.

Biological target: Lysine-specific demethylase 4A (Homo sapiens) (UniProt O75164)
Sequence (O75164 whole entry, looked up, the tested form may be a part): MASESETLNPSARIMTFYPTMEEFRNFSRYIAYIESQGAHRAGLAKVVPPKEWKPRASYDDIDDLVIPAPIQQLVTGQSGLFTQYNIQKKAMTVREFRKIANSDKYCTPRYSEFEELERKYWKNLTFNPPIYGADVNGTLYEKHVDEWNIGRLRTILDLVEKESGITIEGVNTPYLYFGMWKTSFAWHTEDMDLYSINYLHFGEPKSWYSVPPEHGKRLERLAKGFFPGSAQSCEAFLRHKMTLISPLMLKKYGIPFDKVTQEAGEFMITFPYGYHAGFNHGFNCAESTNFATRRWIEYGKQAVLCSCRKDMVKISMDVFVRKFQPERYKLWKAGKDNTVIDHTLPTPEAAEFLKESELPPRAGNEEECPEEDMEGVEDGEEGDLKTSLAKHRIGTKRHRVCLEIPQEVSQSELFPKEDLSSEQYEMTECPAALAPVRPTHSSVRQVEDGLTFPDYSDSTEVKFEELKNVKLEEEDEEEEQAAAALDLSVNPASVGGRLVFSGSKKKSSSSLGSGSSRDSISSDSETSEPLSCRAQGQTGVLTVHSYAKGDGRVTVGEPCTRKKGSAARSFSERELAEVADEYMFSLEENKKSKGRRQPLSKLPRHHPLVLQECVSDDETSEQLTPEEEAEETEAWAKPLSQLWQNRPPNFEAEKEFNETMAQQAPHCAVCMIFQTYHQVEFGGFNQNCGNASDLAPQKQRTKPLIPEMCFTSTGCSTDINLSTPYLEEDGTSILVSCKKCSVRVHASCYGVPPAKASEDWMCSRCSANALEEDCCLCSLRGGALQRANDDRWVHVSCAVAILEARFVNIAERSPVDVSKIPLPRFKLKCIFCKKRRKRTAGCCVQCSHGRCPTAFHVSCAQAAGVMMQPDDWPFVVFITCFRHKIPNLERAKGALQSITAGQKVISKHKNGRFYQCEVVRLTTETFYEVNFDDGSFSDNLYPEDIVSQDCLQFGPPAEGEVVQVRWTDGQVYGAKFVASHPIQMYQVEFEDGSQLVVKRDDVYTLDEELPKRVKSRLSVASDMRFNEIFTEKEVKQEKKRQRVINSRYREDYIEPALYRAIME
Test: qHTS Assay for Inhibitors of JMJD2A-Tudor Domain; note: nearly all actives have a fitted effect of over 50% in size
Details: AlphaScreen JMJD2A-Tudor / H3K4me3 peptide binding; series mostly up to 114 µM; activity change, negative = inhibition: at the top concentration
Source text: JMJD2A is a jumonji-domain-containing lysine demethylase that uses Fe(II) together with 2-OG to effect oxidative demethylation of histones. Methylation is one of many […] modification that affect epigenetic transcription. […] It is proposed that the functions of JmjD2A binding to the histones, is to maintain marks after they are installed and to spread the modifications by […], establishing a self-propagating cycle for rapid methylation over a large area of chromatin. […] Thus, small molecule targeting of the JMJD2A-tudor domain interaction with its target methylhistone mark is expected to enable sophisticated experiments probing the fine regulatory pathways leading to selective demethylation of a given methyllysine locus based on the methylation state of adjacent histone marks. A quantitative high throughput AlphaScreen has been developed to identify small molecule inhibitors based on a protocol published by NCGC and SGC [4].
Although AlphaScreen has significant advantages with its utility in a variety of epigenetic target assays, the primary screening data provided in this deposition should be used with caution due to the prevalence of screening artifacts. The top compound concentration tested was high (>100uM) in this assay, which increases number of actives and potential artifacts. An AlphaScreen counterscreen is highly recommended to be run against any putative actives to eliminate non-specific artifacts. Alternatively, one can use other AlphaScreen assays in PubChem to filter out promiscuous hits.
[1] Lee, J. et al. Distinct binding modes specify the recognition of methylated histone H3K4 and H4K20 by JMJD2A-tudor. Nat Struct Mol Biol. 15(1); 109-11. 2008. PMID: 18084306
[2] Yasgar, et al. Compound Management for Quantitative High-Throughput Screening. JALA. 2008 Apr;13(2):79-89. PMID: 18496600
[3] Inglese, et al. Quantitative high-throughput screening: a titration-based approach that efficiently identifies biological activities in large chemical libraries. Proc Natl Acad Sci. 1;103(31):11473-8. 2006. PMID: 16864780
[4] Quinn et al. A homogeneous method for investigation of methyl-dependent protein-protein interactions in epigenetics. Nucleic Acids Res., 38(2):e11. 2010. PMID: […]
[5] Baell,Holloway. New substructure filters for removal of pan assay interference compounds (PAINS) from screening libraries and for their exclusion in bioassays. J Med Chem. 53(7):2719-40. 2010. PMID: 20131845
NIH Molecular Libraries Probe Production Network [MLPCN]
NIH Chemical Genomics Center [NCGC]
Structural Genomics Consortium (SGC)
To each well of a 1,536w plate, 2ul of JMJD2A-Tudor (final 100nM) and 1ul biotinylated histone peptide methylated at Lys4 [b-H3(1-18)K4me3] (final 50nM) were added in 1x PBS buffer, pH 7.4, containing 0.01% Tween-20, using a nanoliter dispenser. Formation of a protein-peptide complex proceeded at room temperature for 30 min. A Kalypsys pin-tool transferred 23nl of library compound solution in DMSO to each well. Following a 30 min incubation of the protein-peptide complex with compounds at room temperature, a mixture of 40 µg/mL each streptavidin-coated donor and nickel chelate acceptor AlphaScreen beads (final 10 µg/mL) was added in a 1ul dispense for a final volume of 4ul, followed by a brief centrifugation (1000 rpm, 1 min). Plates were incubated protected from the light for 20 min at room temperature. Microplates were then read on an EnVision multilabel plate reader using the 1,536 plate HTS AlphaScreen aperture (excitation time 80 ms, measurement time 240 ms).
% is set by controls: 0 for no effect and ±100 for the full control effect; potency is the fitted concentration of half-maximal effect.

SMILES | Potency | activity change, negative = inhibition
COc1ccc(/C=C/C(=O)c2cc(Br)ccc(=O)c2O)cc1 | 31.6 µM (active) | 
Cc1cccc(N2CCN(C(=O)c3ccc4c(c3)CCN4S(=O)(=O)c3ccccc3)CC2)c1C |  | -19.8% (inactive)
C=CCOc1cccc(CNCc2cccnc2)c1 |  | -16.4% (inactive)
COc1cccc(N2CCN(S(=O)(=O)c3cc(Br)cc4c3N(C(=O)C3CC3)CC4)CC2)c1 |  | -18.4% (inactive)
Nc1ccc(S(=O)(=O)NC(=O)c2ccccc2)cc1 |  | -2.76% (inactive)
Cc1ccc(S(=O)(=O)n2nc(C)c(S(=O)(=O)N3CCCCCC3)c2C)cc1 |  | -26.2% (inactive)
CCOc1ccc(-c2nnn(CC(=O)N3CCN(c4ccc(OC)cc4)CC3)n2)cc1OCC |  | -19% (inactive)
CCN(Cc1ccccc1)Cc1c(O)ccc2c(=O)c(-c3ccc(Cl)cc3Cl)coc12 |  | 2.42% (inactive)
O=C(O)/C(=C/c1cccnc1)NC(=O)c1ccccc1 |  | -6.62% (inactive)
Cc1cc(NC(=O)c2cccc(Cl)c2)ccc1-c1cc2ccccc2oc1=O |  | -15% (inactive)
CCCCCn1c(=O)[nH]c2cc(C(=O)NCCN(C)CCCC)ccc2c1=O |  | -6.48% (inactive)
CCOc1ccc(C2CC(=O)c3c([nH]c(C(=O)OCc4ccccc4)c3C)C2)cc1 (configuration not stated) |  | -34.6% (inactive)
O=C(NCc1ccccc1)c1ccc2c(c1)nc1n2CCCCC1 |  | -9.09% (inactive)
Cc1cc(C)cc(Nc2ncnc3onc(-c4ccc(F)cc4)c23)c1 |  | 19.4% (inactive)
O=C(CSc1nccn1-c1ccc(F)cc1)Nc1cccc2ccccc12 | 28.2 µM (active) | 
Cc1ccc2[nH]cc(CCCN3C(=O)c4ccccc4C3=O)c2c1 | 22.4 µM (active) | 
C#CCOCCOCCOCCNc1nc(N2CCN(C(=O)[C@H](CCC(=O)O)n3cc(C(N)CO)nn3)CC2)nc(N2CCN(C(=O)[C@H](Cc3ccc(O)cc3)n3cc(C(N)[C@H](C)CC)nn3)CC2)n1 (some centres not stated) | 28.2 µM (active) | 
Cc1c(Cl)cccc1NC(=O)N1CCN(C(=O)c2nsc3ccccc23)CC1 |  | -0.649% (inactive)
COc1cccc(Cn2c(CNS(=O)(=O)c3ccc(Cl)s3)nc3cccnc32)c1 |  | -25.2% (inactive)
c1ccc(-c2nnc3n2NC(c2ccc4c(c2)OCO4)S3)cc1 (configuration not stated) | 22.4 µM (active) | 
Cc1cc(C)c2oc(C(=O)Nc3ccc(S(=O)(=O)N4CCCCCC4)cc3)cc(=O)c2c1 |  | -16.3% (inactive)

SMILES | Potency | activity change, negative = inhibition
COc1ccccc1-c1ccnc2[nH]n(-c3ccccc3)c(=O)c12 |  | -30.2% (inactive)
CCO/C=C1\C(=O)N(c2ccc(OCC)cc2)C(=O)c2ccccc21 |  | -24.8% (inactive)
COc1cc(OC)c2ccc(=O)oc2c1C(CCN1CCN(c2ccccc2)CC1)c1ccc2c(c1)OCO2 (configuration not stated) | 17.8 µM (active) | 
CCOC(=O)C1CCN(S(=O)(=O)c2cc(F)ccc2OC)CC1 |  | -5.63% (inactive)
CCn1c2ccccc2c2nnc(SCC(=O)O)nc21 |  | -18.6% (inactive)
CSc1ccc(S(=O)(=O)NCc2ccc(Cl)cc2)cc1 |  | 14.7% (inactive)
CCN1C(=O)[C@@H]2[C@@H](c3ccc(-c4ccc(OC)cc4)c(OC)c3)N3CCC[C@@]3(C(=O)OC)[C@@H]2C1=O |  | -26.4% (inactive)
CN(C(=O)CCN1C(=O)/C(=C/c2ccccc2F)SC1=S)C1CCS(=O)(=O)C1 (configuration not stated) |  | -19.3% (inactive)
COc1ccc(CCNC(=O)c2ccc(-n3c(C)cc4c3CCCC4)cc2)cc1OC |  | -22.1% (inactive)
COCCNC(=O)c1ccc2c(c1)N(Cc1cccc(Cl)c1)C(=O)c1ccccc1S2(=O)=O |  | -12.5% (inactive)
O=C(C1CCCN(S(=O)(=O)c2ccc([N+](=O)[O-])cc2)C1)N1CCCCC1 (configuration not stated) |  | -6.21% (inactive)
CCOC(=O)C1CCCN(C(=O)c2ccc3c(c2)sc2nc(-c4ccc(CC)cc4)cn23)C1 (configuration not stated) |  | -4.28% (inactive)
O=C(CN1CCN(Cc2ccc(Cl)cc2)C1=O)NCc1ccc(F)cc1 |  | -17% (inactive)
Cc1ccc(S(=O)(=O)N2CCN(c3ccccc3)CC2)cc1C |  | -21.2% (inactive)
COc1ccc(N2CCN(c3ccc([N+](=O)[O-])cc3Cl)CC2)cc1 |  | -10.3% (inactive)
CC(Nc1ccc([N+](=O)[O-])cc1[N+](=O)[O-])c1ccccc1 (configuration not stated) | 12.6 µM (active) | 
CN(C)/C=C/C(=O)c1ccccc1F |  | 5.26% (inactive)
Brc1ccccc1CN1CCC(Cc2ccccc2)CC1 | 0.794 µM (active) | 
Fc1ccccc1Oc1ncnc2c1oc1ccccc12 |  | 7% (inactive)
O=C(NCCN1CCOCC1)Nc1cccc(Cl)c1 |  | 4.56% (inactive)
Cc1nc(COc2cccc(Cl)c2)sc1C(=O)/C=C/N(C)C |  | -23.5% (inactive)

SMILES | Potency | activity change, negative = inhibition
Cc1ccc(S(=O)(=O)NCCSc2ccccc2)cc1[N+](=O)[O-] |  | -24.5% (inactive)
CCOc1ccc(Nc2nc(Cl)nc(N3CCN(c4ccc(OC)cc4)CC3)n2)cc1 | 44.7 µM (active) | 
COc1ccc(Cn2c(=O)n(-c3ccccc3C)c(=O)c3c4c(sc32)CN(C(C)=O)CC4)cc1 |  | -19.6% (inactive)
O=S(=O)(c1ccc(Cl)cc1)c1nnn2c1nc(NC1CCCC1)c1sccc12 |  | -11.7% (inactive)
CCCCN=C1N/C(=C\c2ccco2)C(=O)N1c1ccccc1 |  | -29.4% (inactive)
O=C1c2ccccc2C(=O)N1c1ccc(S(=O)(=O)N2CCOCC2)c2ccccc12 |  | -10.6% (inactive)
COc1ccc(-c2cc(=O)oc3cc(OCC(=O)N[C@@H](Cc4c[nH]c5ccccc45)C(=O)O)ccc23)cc1 |  | -31.3% (inactive)
O=C(CCCOc1ccccc1)NCc1ccco1 |  | -7.14% (inactive)
Cn1c(=O)[nH]c(=O)c2c1nc(N1CCN(CCO)CC1)n2CCSc1nc2ccccc2s1 |  | -14.6% (inactive)
Cc1ccc(SCC(=O)N2CCN(c3ccc(F)cc3)CC2)cc1 |  | -0.685% (inactive)
Cc1ccccc1Nc1c([N+](=O)[O-])ccc2nonc12 |  | -24.2% (inactive)
Cc1cc(C)n(CC(O)CN(c2ccccc2)S(=O)(=O)c2ccc3ccccc3c2)n1 (configuration not stated) |  | -14.1% (inactive)
COc1cccc(C(=O)NC(=O)Nc2ccc(-c3cc(C(F)(F)F)nn3-c3ccccc3)cc2)c1 |  | -9.7% (inactive)
COc1ccc(-c2nc3sc(CCNS(=O)(=O)c4ccc(F)c(C)c4)c(C)n3n2)cc1 |  | -9.42% (inactive)
O=C(CSc1nnnn1C1CCCC1)N1CCCCC1 |  | 2.05% (inactive)
COc1ccc2sc(N(CCCN(C)C)C(=O)c3ccc(S(=O)(=O)N(C)C4CCCCC4)cc3)nc2c1 | 56.2 µM (active) | 
Cc1ccc(-c2nn(CCC(=O)Nc3ccc(Cl)c(Cl)c3)c(=O)c3ccccc23)cc1 |  | -14.6% (inactive)
CCC(=O)N1CCc2cc(Br)cc(S(=O)(=O)CCC(=O)N3CCN(c4ccc(F)cc4)CC3)c21 |  | -17.4% (inactive)
O=C(NCCCc1ccccc1)C(=O)NCC1OCCN1S(=O)(=O)c1ccccc1 (configuration not stated) |  | -7.53% (inactive)
COc1ccc(NC(C(=O)Nc2cccc(C(C)=O)c2)c2ccccc2)cc1 (configuration not stated) | 17.8 µM (active) | 
